Results taken from PubChem BioAssay AID614 (Sanford-Burnham Center for Chemical Genomics, 2007).
Screen size: about 21,000 compounds; fewer than 10 were called active.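 The calls were made as follows: active = inhibition above 50% at the 20 µM single-dose screen; inactive = the rest.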 The list is a sample of the results.

Each molecule was assayed against Alkaline phosphatase, tissue-nonspecific isozyme (Homo sapiens) (UniProt P05186) (assay: human TNAP enzyme inhibitors, primary screen, biochemical, colorimetric, phosphate release readout (AID 614)). Conditions: purified TNAP, pNPP, malachite green phosphate absorbance; at 20 µM; stronger effect = higher value.
Chain of Alkaline phosphatase, tissue-nonspecific isozyme (Homo sapiens) (P05186 whole entry, looked up): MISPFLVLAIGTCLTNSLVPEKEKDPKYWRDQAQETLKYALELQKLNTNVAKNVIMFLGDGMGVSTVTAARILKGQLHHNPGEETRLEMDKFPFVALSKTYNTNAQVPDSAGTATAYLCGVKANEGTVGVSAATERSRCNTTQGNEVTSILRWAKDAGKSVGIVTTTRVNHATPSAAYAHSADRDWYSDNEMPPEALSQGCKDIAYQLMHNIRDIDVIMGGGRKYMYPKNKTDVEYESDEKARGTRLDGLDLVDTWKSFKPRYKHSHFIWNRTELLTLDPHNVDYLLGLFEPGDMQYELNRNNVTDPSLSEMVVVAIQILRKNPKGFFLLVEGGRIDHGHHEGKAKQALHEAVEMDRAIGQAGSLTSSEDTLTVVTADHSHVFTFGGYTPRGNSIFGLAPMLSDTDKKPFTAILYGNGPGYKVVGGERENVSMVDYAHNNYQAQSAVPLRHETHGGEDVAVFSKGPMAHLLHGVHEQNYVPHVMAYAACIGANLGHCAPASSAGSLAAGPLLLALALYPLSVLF

inhibition, inactive:
CC1CCN(C(=O)Cn2cc(C(=O)c3ccco3)c3ccccc32)CC1 14.2%
O=C(c1ccccc1)N1CCN(C(=O)N2CCCCC2)CC1 -5.7%
CC1C(c2ccccc2)=[N+]([O-])C2(CCCC2)N1O (stereo not drawn) 12.6%
Cc1nonc1OCCn1nnnc1N 8.7%
O=C(OC(C(=O)NC1CCCC1)c1ccc(F)cc1)c1ccno1 (stereo not drawn) 0%
CCc1ccccc1NC(=O)CSc1nnc([C@@H](NC(=O)OC(C)(C)C)C(C)C)o1 4.3%
CC1OC2C(OC1C)N(S(C)(=O)=O)CCN2S(C)(=O)=O (stereo not drawn) 10%
O=C(CCN1C(=O)c2ccccc2C1=O)Nc1ccncc1 7.9%
CCOC(=O)CSc1nc2sc3c(c2c(=O)[nH]1)CC(C)(C)OC3 -12.8%
COc1ccc(-c2cc(C(F)(F)F)n3nc(C(=O)N4CCOCC4)c(Cl)c3n2)cc1 6%
C=C(Br)Cn1c(CCCC)nc2ccccc21 0%
COc1ccc(Br)cc1/C=N/n1c(C)nnc1C 8.2%
CCC(=O)Nc1sc(C(=O)N2CCCCC2)c(C)c1C#N -23.7%
CCCCNc1nc2ccccc2nc1NS(=O)(=O)c1cccs1 1.2%
COc1cc(C2C(C(=O)c3sc(C)nc3C)=C(O)C(=O)N2CCN(C)C)cc(OC)c1OC (stereo not drawn) 13%
Cc1cc(C)c(C#N)c(SCc2ccccc2C(=O)O)n1 -0.3%
CCCCc1nc2ccccc2c(=O)n1NC(=O)c1c(O)c2cccc3c2n(c1=O)CC3 4.4%
Cc1ccc2cc(C#N)c(SCC(=O)NCC3CCCO3)nc2c1C (stereo not drawn) 8.6%
COc1ccc2c(c1OC)C(=O)OC2c1c(O)nc(SC)n(-c2ccccc2)c1=O (stereo not drawn) -0.7%
Cc1ccc2c(NC(=O)C3CC3)cccc2n1 9.9%
O=c1c(F)cn(C2CCCO2)c(=O)n1Cc1ccccc1Cl (stereo not drawn) 7.7%
COCCNC(=O)c1ccccc1-c1nc(-c2ccccc2Cl)no1 1.6%
Cc1cc(C)nc(N(C#N)CC(=O)Nc2ccccc2)n1 -15.3%
CCCCNC(=O)CSc1nccn1Cc1ccccc1 10.7%
CCC(C)NC(=O)N[C@@H](CCSC)C(=O)O (stereo partly drawn) 8.1%
O=C(Nc1cnccn1)c1cccnc1 6.7%
COc1ccc(-c2n[nH]c(C)c2-c2ccc(OC)c(OC)c2)c(O)c1 7.2%
c1nc(COc2nsnc2N2CCOCC2)cs1 5.5%
Cc1cc2ccccc2n2c(SCC(=O)N3CCN(C(=O)c4ccco4)CC3)nnc12 12.5%
CC(=O)Nc1cccc2c1[n+]([O-])c(C)c(C)[n+]2[O-] 2.9%
N#CCCN(CCC#N)c1nnc(-c2ccccc2)s1 0%
COc1ccc(Cn2cccc(NC(=O)Nc3ccc(C#N)cc3)c2=O)cc1 10.4%
CCOC(=O)CNC(=O)CSc1nnc(COc2ccc(Cl)cc2)n1CC 10.6%
CCc1nnc(NC(=O)c2nc3nccc(C)n3n2)s1 -4.2%
CNC(=O)c1cc2c(ccc3ccccc32)oc1=N 5.2%
CCN(c1ccccc1)S(=O)(=O)c1cccc(C(=O)O)c1 1.1%
CN(C)c1nc2n(c(=O)n1)CCO2 -3%
COc1ccccc1NC(=O)C1=C(C)NC2=C(C(=O)CCC2)C1c1ccc(C)o1 (stereo not drawn) -1.3%
C=CCc1cccc2cc(C(=O)N3CCN(C(=O)OCC)CC3)c(=O)oc12 5.5%
CC1Cc2ccccc2N1C(=O)CSc1nnc(-c2ccc(S(=O)(=O)N3CCCCC3)cc2)o1 (stereo not drawn) 12.2%
O=c1oc2c(CN3CCCCC3)c(O)ccc2c2c1CCCCC2 8.2%
CCn1c(SCC(=O)Nc2cc(C)c(Cl)cc2OC)nnc1-c1ccco1 10.5%
O=C(NC1CCCCC1)n1c(=O)oc2cc(S(=O)(=O)N3CCCCC3)ccc21 6.7%
Cn1c(SCC(=O)OC2CCCCC2)nnc1-c1ccc(S(=O)(=O)N2CCCC2)cc1 10.3%
O=C(NCc1cn2ccsc2n1)Nc1cccc(Cl)c1 0.5%
CCC1(C)N(O)C(C)(C)C(c2ccc(OC)cc2)=[N+]1[O-] (stereo not drawn) 8.5%
CCc1c(O)nc(SCC(=O)N2CCCCC2)n(-c2ccccc2C)c1=O 2.1%
Cc1ccc(C(C(=O)NCc2ccco2)N(CC2CCCO2)C(=O)Cn2nnc3ccccc32)cc1 (stereo not drawn) 8.3%
CC(C)=C(NC(=O)c1ccco1)C(=O)NCCc1nc2ccccc2[nH]1 9.6%
O=C(O)CCC(=O)N(Cc1ccco1)c1nc(-c2ccccc2)cs1 7.9%
COC(=O)COc1ccc(S(=O)(=O)Nc2ccc(NC(C)=O)cc2)cc1 11.9%
CCc1cccc(C)c1NC(=O)CSc1nnc(-c2ccco2)n1N 7.1%
C/C(O)=C\c1nc(=O)c2c(C)cc(C)nc2n1-c1ccccc1 10.5%
COc1ccccc1N1CCN(C(=O)c2ccc(S(=O)(=O)N3CCCCC3)cc2)CC1 11.7%
Cc1ccc(C(C)C)c(OCc2nnc(SCC(=O)Nc3nccs3)n2C)c1 -5.7%
NC(=O)C1CCN(C2OC(=O)c3ccccc32)CC1 (stereo not drawn) 0%
O=C(CSc1nnnn1-c1ccc2c(c1)CCC2)Nc1ccc2c(c1)OCCO2 -0.8%
O=C(CNCCO)NC12CC3CC(CC(C3)C1)C2 0%
Cc1nc(NC(CC(C)C)C(=O)O)c2nc(C)oc2n1 (stereo not drawn) -15%
O=C1c2oc3ccc(Br)cc3c(=O)c2C(c2cccc(F)c2)N1CCO (stereo not drawn) 10.1%
CC(C)C(=O)N1CCN(CCN=CC2=C(O)CC(c3ccco3)CC2=O)CC1 (stereo not drawn) 2.1%
CCOC(=O)c1c(NC(=O)CSc2nnc(C)c(=O)[nH]2)sc2c1CCC2 10.5%
COC(=O)C(NC(C)=O)(Nc1nc2c(s1)CCCC2)C(F)(F)F (stereo not drawn) 10.6%
